Source: PubChem (National Center for Advancing Translational Sciences (NCATS))
ERG Ets-DNA blk: qHTS for Small Molecule Inhibitors of the ERG Ets/DNA interaction. Transcriptional regulator ERG (Homo sapiens), P11308. fluorescence polarization, His-ERG Ets domain / labelled DNA. Potency, µM (doses to about 76.9 µM), without a hit: at the highest dose FP activity, negative = inhibition, usual class: inhibitors. 0.028% of 370,000 active; active = well fitted inhibition curve with a large enough effect in the polarisation, with a control signal flat; inconclusive = small, poorly fitted or top-dose-only effect, or effect the other way, or a change in a side signal; inactive = no such curve, though single readings can be large or run the other way; the % refers to the polarisation;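 note: polarization taken with two DNA probes labelled with fluorescein and Texas red; potency is the fitted concentration of half-maximal effect; % of control where 0% means no effect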
Target sequence (P11308 whole entry, looked up, the tested form may be a part): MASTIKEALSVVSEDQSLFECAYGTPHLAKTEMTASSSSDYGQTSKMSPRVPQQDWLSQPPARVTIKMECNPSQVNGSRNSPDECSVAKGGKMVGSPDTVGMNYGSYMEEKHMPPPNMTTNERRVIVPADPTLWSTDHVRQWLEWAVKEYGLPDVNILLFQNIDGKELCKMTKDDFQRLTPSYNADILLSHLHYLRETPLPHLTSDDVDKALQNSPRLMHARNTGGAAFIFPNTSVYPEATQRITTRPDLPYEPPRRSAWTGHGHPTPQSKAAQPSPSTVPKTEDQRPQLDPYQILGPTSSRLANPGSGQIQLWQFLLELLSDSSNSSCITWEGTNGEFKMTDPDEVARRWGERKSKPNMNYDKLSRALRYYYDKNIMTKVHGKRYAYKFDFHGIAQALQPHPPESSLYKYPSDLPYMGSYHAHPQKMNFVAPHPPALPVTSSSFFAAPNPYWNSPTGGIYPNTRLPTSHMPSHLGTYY
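His-tagged ERG Ets domain (1 uM in the protein solution; 300mM KCl, 50mM Tris-HCl, 1mM EDTA, 1mM DTT, pH 7.5) received compound, then a probe mix of 5 nM fluorescein-DNA and 100nM Texas-615-DNA. Fluorescence polarization was read for both dyes.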
VP16 counter: VP16 counterscreen qHTS for inhibitors of ROR gamma transcriptional activity | Drosophila S2 Gal4-VP16 UAS-luciferase, luminescence, 20 h | 3.5% of 310,000 active | Potency, µM (top dose mostly 53.6 µM), inactives show at the highest dose activity, negative = inhibition, usual class: inhibitors;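 note: Gal4-VP16 expression switched on by copper sulfate through the metallothionein promoter; potency is the fitted concentration of half-maximal effect; % is set by controls: 0 for no effect and ±100 for the full control effect; nearly all actives have a fitted effect of over 50% in size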
Giardia kill: Small Molecules that selectively kill Giardia lamblia: qHTS; 0.15% of 340,000 active; activity change, % at 7.66 µM, hits read low; AID 540267, 2011; Giardia lamblia trophozoite viability; in the data active = activity change below about -80%; inconclusive = between about -30% and that limit;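 note: parasites exposed to compound for two days anaerobically before the ATP read; % is set by controls: 0 for no effect and ±100 for the full control effect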
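Luminescent ATP signal served as the viability read-out, measured 15-30 min after adding ATP detection reagent to trophozoites that had been incubated with compounds for 48 hrs at 37 deg C anaerobically at 100 cells/well.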
Integrin act MD: qHTS for Activators of Integrin-Mediated Alleviation for Muscular Dystrophy; alpha7betagal myoblasts, beta-gal FDG fluorescence, 48 h; Potency, µM (series often up to 38.3 µM), without a hit: top-dose activation, most hits filed as activators; 0.064% of 350,000 active;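 note: potency is the fitted concentration of half-maximal effect; 100% = response of the positive control SU9516; nearly all actives have a fitted effect of over 60% in size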
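Alpha7betagal+/- myoblasts (passage 13) were plated 16-24 hr, then exposed to compounds (1:260 dilution of DMSO stock) for 48 hours at 37C. After MPER lysis, β-galactosidase reporter activity was read as FDG fluorescence (ex 480/em 540) after 30 minutes.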
RORgamma inh: qHTS for inhibitors of ROR gamma transcriptional activity; 5.4% of 310,000 active; Potency, µM (doses to about 53.6 µM), without a hit: at the highest dose activity change, negative = inhibition, most hits filed as inhibitors; Nuclear receptor ROR-gamma (Mus musculus), P51450; Drosophila S2 Gal4-RORgamma UAS-luciferase reporter, 20 h; note: potency is the fitted concentration of half-maximal effect; % is set by controls: 0 for no effect and ±100 for the full control effect; nearly all actives have a fitted effect of over 60% in size
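Drosophila Schneider cells stably carrying a metallothionein-driven Gal4 DBD–ROR gamma fusion and a UAS-Photinus luciferase reporter were exposed to compound for 1 hr, then induced with copper sulfate (700 uM final) for 20 hr at ambient temperature before luminescence reading.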
* marks the source's active call; other numbers are inactive results; [ ] = another dose, or the depositor's remark. Only a selection was taken, and hits are over-represented in it overall. Unless noted, calls come from the whole dose curve; as a rule, active = well fitted curve in the direction sought with a large enough effect; inconclusive = small, poorly fitted or top-dose-only effect, or another doubt; inactive = no such curve, though single readings can be large; an effect the other way counts as inactive or inconclusive.

For O=C(Oc1cccc2cccnc12)c1cccs1 the results were ERG Ets-DNA blk 0.7%, VP16 counter 2.82µM*, Giardia kill 9.5, Integrin act MD -50.9% and RORgamma inh 1.58µM*.
COc1ccc2c(c1)CCc1sc(NC(=O)c3ccc(Br)cc3)nc1-2 was read as ERG Ets-DNA blk 0.3%.
`CC(C)Oc1ccc(C(=O)Nc2nc3ccccc3[nH]2)cc1` gave ERG Ets-DNA blk 5.2%, VP16 counter 2.82µM*, Giardia kill inconclusive, Integrin act MD -6.3% and RORgamma inh 1.12µM*.
For CCC(C)[C@@H](NC(=O)OC(C)(C)C)c1nnc(S(=O)(=O)Cc2cccc(C)c2)o1 (some centres undefined) the results were ERG Ets-DNA blk -9.8%, VP16 counter 5.01µM*, Giardia kill 0.6, Integrin act MD -68.2% and RORgamma inh 3.16µM*.
Screening COC(=O)c1cc(Sc2cccc(Cl)c2Cl)ccn1 returned ERG Ets-DNA blk 4.5%, VP16 counter 11.2µM*, Giardia kill 32.9, Integrin act MD 5.8% and RORgamma inh inconclusive.
CSc1nsc(SCC(=O)N2CCN(c3ccccc3)CC2)n1 was read as ERG Ets-DNA blk 1.9%, VP16 counter -7.0%, Giardia kill -7.1, Integrin act MD 3.5% and RORgamma inh 31.7%.
For C=CC[C@@H](CC(=O)N(CCO)Cc1ccccc1)C(=O)NC[C@H](OC(=O)[C@@H](CC=C)CC(=O)OC(C)(C)C)c1ccccc1 the results were ERG Ets-DNA blk -2.6%, Giardia kill -16.2 and Integrin act MD -38.9%.
For O=S(=O)(c1ccc(NC(=S)NN=C2CCCCC2)cc1)N1CCOCC1 the results were ERG Ets-DNA blk -3.7%, VP16 counter inconclusive, Giardia kill -5.2, Integrin act MD 5.4% and RORgamma inh 8.91µM*.
For O=C(NC(=S)Nc1cc(-c2nc3ccccc3[nH]2)ccc1Cl)c1ccc2c(c1)OCO2 the results were ERG Ets-DNA blk -14.7%, VP16 counter -11.2%, Giardia kill 4.8, Integrin act MD -12.8% and RORgamma inh 12.6µM*.
N#CC1=C(Nc2ccccc2Cl)SC(c2ccccc2O)NC1=O (centres undefined) was read as ERG Ets-DNA blk 4.2%, VP16 counter inconclusive, Giardia kill -5.2, Integrin act MD -29.0% and RORgamma inh 12.6µM*.
For CCOC(=O)Cc1csc(NC(=O)c2cc3c(s2)CCCC3)n1 the results were ERG Ets-DNA blk 2.3%, VP16 counter -23.9%, Giardia kill -12.0, Integrin act MD -12.5% and RORgamma inh -42.3%.
`O=C(CN1CC(c2ccccc2)CC1=O)N/N=C/c1cc(Br)ccc1O` (centres undefined) gave ERG Ets-DNA blk -11.6%, VP16 counter 3.16µM*, Giardia kill -12.9, Integrin act MD -12.8% and RORgamma inh 4.47µM*.
For O=C(NNc1cc(N2CCOCC2)nc(N2CCOCC2)n1)C12CC3CC(CC(C3)C1)C2 the results were ERG Ets-DNA blk -1.6%, VP16 counter -4.1%, Giardia kill -23.2, Integrin act MD -4.0% and RORgamma inh -5.8%.
Screening C[C@@H]1C=C[C@](Cc2ccccc2)(C(=O)NCCN2CCOCC2)N1C(=O)c1ccccc1 returned VP16 counter -1.9% and RORgamma inh -17.7%.
`CCOC(=O)c1c(-c2ccccc2)csc1NC(=O)CSc1nncs1` gave ERG Ets-DNA blk 8.6%, VP16 counter inconclusive, Giardia kill -0.5, Integrin act MD -5.3% and RORgamma inh 28.5%.
Cc1cc([N+](=O)[O-])ccc1NC(=S)NC(=O)Cc1ccccc1 was read as ERG Ets-DNA blk -0.1%, VP16 counter inconclusive, Giardia kill 1.9, Integrin act MD -3.7% and RORgamma inh 22.4µM*.
For Cc1ccc(-n2c(-c3ccccc3)nsc2=NC#N)cc1 the results were Giardia kill -6.3.
`Cc1ccc(S(=O)(=O)NNC(=S)Nc2c(Cl)cccc2Cl)cc1` gave ERG Ets-DNA blk -8.5%, VP16 counter inconclusive, Giardia kill -14.1, Integrin act MD 1.4% and RORgamma inh 10µM*.
COc1ccc(N2C(=O)CC(Sc3nc(C)cc(C)c3C#N)C2=O)cc1 (centres undefined) was read as VP16 counter inconclusive, Giardia kill 0.1, Integrin act MD -21.5% and RORgamma inh inconclusive.
For Cc1sc(N)nc1-c1ccc2c(c1)OCCO2 the results were ERG Ets-DNA blk -8.4%, VP16 counter 1.1%, Giardia kill inconclusive, Integrin act MD 0.0% and RORgamma inh -12.1%.
Screening O=c1ccc(N=Nc2ccccc2)ccc1O returned ERG Ets-DNA blk 0.7%, VP16 counter 3.55µM*, Giardia kill 2.6, Integrin act MD -43.7% and RORgamma inh inconclusive.
CCc1ccc(OCc2n[nH]c(=S)n2Cc2ccccc2)cc1 was read as ERG Ets-DNA blk 8.7%, VP16 counter -2.3%, Giardia kill 7.2, Integrin act MD 18.8% and RORgamma inh -1.8%.
Screening COC(=O)c1cc(C)sc1NC(=O)CN1CCN(C(=O)C2CCCO2)CC1 (centres undefined) returned ERG Ets-DNA blk 2.5%, VP16 counter inconclusive, Giardia kill 0.2, Integrin act MD 19.2% and RORgamma inh 10µM*.
`COc1ccc(Nc2nc(N3CCCCC3)c3ccccc3n2)cc1` gave ERG Ets-DNA blk -10.4%, VP16 counter 7.08µM*, Giardia kill -6.1, Integrin act MD -47.0% and RORgamma inh 17.8µM*.
Screening O=C(c1ccc(Cl)cc1)N1CCCCC(Sc2nnc(-c3ccc4c(c3)OCO4)o2)C1=O (centres undefined) returned ERG Ets-DNA blk -3.4%, VP16 counter inconclusive, Giardia kill inconclusive, Integrin act MD 0.0% and RORgamma inh 1.41µM*.
Screening Cc1cc(Cl)cc(C)c1OCCCCn1ccnc1 returned ERG Ets-DNA blk -5.7%, VP16 counter -29.1%, Giardia kill 2.7, Integrin act MD -23.1%[7.66 µM] and RORgamma inh 11.2µM*.
`CCOC(=O)N1CCc2c(sc3c2c(=O)n(Cc2ccccc2)c(=O)n3CC(=O)Nc2ccc(C)c(C)c2)C1` gave ERG Ets-DNA blk -5.3%.
For COc1ccc(OCCC(=O)Nc2nccs2)cc1 the results were ERG Ets-DNA blk 6.2%, VP16 counter inconclusive, Giardia kill -3.2, Integrin act MD -25.5% and RORgamma inh inconclusive.
`CC12C=CC(=O)C=C1CCC1C2=CCC2(C)C1CC[C@@H]2C(=O)CN1CCN(c2cc(N3CCCC3)nc(N3CCCC3)n2)CC1` (some centres undefined) gave VP16 counter 2.3% and RORgamma inh 7.3%.
O=c1cc(-c2ccccc2Cl)oc2cccc(O)c12 was read as ERG Ets-DNA blk -5.2%, VP16 counter -3.3%[96.6 µM], Giardia kill -5.9, Integrin act MD -10.7% and RORgamma inh 27.0%[96.6 µM].
For CC(OC(=O)c1ccc([N+](=O)[O-])s1)C(=O)NC1CCCCC1C (centres undefined) the results were ERG Ets-DNA blk 8.3%, Giardia kill -86.4* and Integrin act MD -11.4%.
`COc1ccc(C(=O)Nc2c(N)nc(SCC(=O)N3CCCCCC3)[nH]c2=O)cc1OC` gave ERG Ets-DNA blk -7.5%, VP16 counter -4.8%, Giardia kill 18.0, Integrin act MD 0.3% and RORgamma inh -11.9%.
For COCCNc1ncnc2ccc(-c3cccc(OC)c3)cc12 the results were VP16 counter 2.7% and RORgamma inh inconclusive.
